Measurements: PubChem BioAssay (NCATS)
Values joined by “and” are separate entries in the source; they are usually repeats but may differ in a detail not shown here. Equal entries are not always repeated. Records with an inconclusive call do not appear. Active and inactive are the calls of the source. Calls come from the whole dose curve; as a rule, active = well fitted curve in the direction sought with a large enough effect; inconclusive = small, poorly fitted or top-dose-only effect, or another doubt; inactive = no such curve, though single readings can be large; an effect the other way counts as inactive or inconclusive.

Key:
[1] = tested on: KB-3-1; test: Cytotoxic Profiling of Annotated Libraries Using Quantitative High-Throughput Screening (AID 1296008); details: Five cell lines viability, CellTiter-Glo ATP luminescence, 48-72 h; max response: active compounds read low; note: nearly all actives have a fitted effect of over 60% in size; note: potency is the fitted concentration of half-maximal effect
Method in brief: (§1)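 Cells exposed to compounds for 48 or 72 hr at 37 degrees Celsius. Viability read as ATP-coupled luminescence with CellTiter-Glo after 10 min at room temperature.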

[2] = tested on: NIH3T3; test: as above; details: Five cell lines viability, CellTiter-Glo ATP luminescence, 48-72 h; max response: active compounds read low
Method in brief: as §1

[3] = tested on: MCC-13; test: qHTS assay to identify novel small-molecules to repurpose for Merkel cell carcinoma treatment (AID 1296009); details: MCC and control cell lines, CellTiter-Glo viability, 72 h; series mostly up to 46 µM; note: nearly all actives have a fitted effect of over 60% in size
Method in brief: (§2)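 Cells were incubated with compound for 72 hr at 37 degree celsius before CellTiter-Glo addition. Luminescence was normalized with no-cell wells as full cytotoxicity and DMSO as baseline.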

[4] = tested on: MCC-26; test: as above; details: MCC and control cell lines, CellTiter-Glo viability, 72 h; series mostly up to 46 µM
Method in brief: as §2

[5] = tested on: MKL-1; test: as above; details: MCC and control cell lines, CellTiter-Glo viability, 72 h; series mostly up to 46 µM
Method in brief: as §2

[6] = tested on: MKL-2; test: as above; details: MCC and control cell lines, CellTiter-Glo viability, 72 h; series mostly up to 46 µM
Method in brief: as §2

[7] = tested on: NIH3T3; test: as above; details: MCC and control cell lines, CellTiter-Glo viability, 72 h; at 44.8 µM (top of the series) unless noted
Method in brief: as §2

[8] = tested on: UISO; test: as above; details: MCC and control cell lines, CellTiter-Glo viability, 72 h; series mostly up to 46 µM
Method in brief: as §2

[9] = tested on: WaGa; test: as above; details: MCC and control cell lines, CellTiter-Glo viability, 72 h; series mostly up to 46 µM
Method in brief: as §2

[10] = tested on: C33A; test: Primary qHTS to identify gynecologic anti-cancer compounds using libraries of approved drugs and bioactive compounds (AID 1345084); details: Gynecologic cancer cell panel viability, ATPlite luminescence, 48 h; series mostly up to 57.5 µM; note: nearly all actives have a fitted effect of over 55% in size; note: potency is the fitted concentration of half-maximal effect
Method in brief: (§3)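 Cells, 1,000 per well, plated 16 h, then exposed 48 h at 37 C to compounds. Viability by ATPlite luminescence after 15 min at room temperature.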

[11] = tested on: CAOV3; test: as above; details: Gynecologic cancer cell panel viability, ATPlite luminescence, 48 h; series mostly up to 57.5 µM
Method in brief: as §3

[12] = tested on: CASKI; test: as above; details: Gynecologic cancer cell panel viability, ATPlite luminescence, 48 h; series mostly up to 57.5 µM
Method in brief: as §3

[13] = tested on: Es-2; test: as above; details: Gynecologic cancer cell panel viability, ATPlite luminescence, 48 h; series mostly up to 57.5 µM
Method in brief: as §3

[14] = tested on: HeLa; test: as above; details: Gynecologic cancer cell panel viability, ATPlite luminescence, 48 h; series mostly up to 57.5 µM
Method in brief: as §3

[15] = tested on: Hek293T; test: as above; details: Gynecologic cancer cell panel viability, ATPlite luminescence, 48 h, control line for the selectivity index; series mostly up to 57.5 µM
Method in brief: as §3

[16] = tested on: JEG-3; test: as above; details: Gynecologic cancer cell panel viability, ATPlite luminescence, 48 h; series mostly up to 57.5 µM
Method in brief: as §3

[17] = tested on: OV90; test: as above; details: Gynecologic cancer cell panel viability, ATPlite luminescence, 48 h; series mostly up to 57.5 µM
Method in brief: as §3

[18] = tested on: PA-1; test: as above; details: Gynecologic cancer cell panel viability, ATPlite luminescence, 48 h; series mostly up to 57.5 µM
Method in brief: as §3

[19] = tested on: HEK293T; test: qHTS assay to identify novel small-molecules to repurpose for Merkel cell carcinoma treatment (AID 1296009); details: MCC and control cell lines, CellTiter-Glo viability, 72 h; series mostly up to 44.8 µM; note: nearly all actives have a fitted effect of over 60% in size
Method in brief: as §2
% is set by controls: 0 for no effect and ±100 for the full control effect.

CN1Cc2c(N)cccc2C(c2ccccc2)C1 (configuration not stated)
inactive: max response [1] -2.79% | outcome [2] | outcome [3] | outcome [4] | outcome [5] | outcome [6] | outcome [7] | outcome [8] | outcome [9] | Potency [10] | Potency [11] | Potency [12] | Potency [13] | Potency [14] | Potency [15] | Potency [16] | Potency [17] | Potency [18]

Cc1ccc(C(=O)Nc2ccc(Oc3cc4cnn(C)c4cc3-c3cn[nH]c3)c(F)c2)c(=O)n1-c1ccc(F)cc1
inactive: Potency [10] | Potency [13]
active: Potency [1] 5.17 µM | Potency [2] 4.11 µM | Potency [11] 8.91 µM

COc1c(C)c(OCC=C(C)C)cc2c1C(=O)NC2=O
inactive: outcome [1] | max response [2] -1.16% | Potency [19] | Potency [10] | Potency [12] | Potency [13] | Potency [14] | Potency [15] | Potency [16] | Potency [17] | Potency [18]

COc1cc2c(Nc3ccc(Cl)c(Cl)c3F)ncnc2cc1OCC1C[C@@H]2CN(C)C[C@@H]2C1 (some centres not stated)
active: Potency [1] 18.4 µM | Potency [2] 1.3 µM and 8.31 µM | Potency [11] 31.6 µM | Potency [12] 11.2 µM | Potency [17] 20 µM

Nc1nonc1C(=Nc1ccc(F)c(Cl)c1)NO
inactive: outcome [1] | outcome [2] | Potency [19] | Potency [10] | Potency [12] | Potency [13] | Potency [14] | Potency [15] | Potency [16] | Potency [17] | Potency [18]

CC(=O)c1c(C)cc(O[C@@H]2O[C@H](CO)[C@@H](O)[C@H](O)[C@H]2O)cc1O
inactive: max response [1] -6.9% | max response [2] 0.376% | Potency [19] | Potency [10] | Potency [12] | Potency [13] | Potency [14] | Potency [15] | Potency [16] | Potency [17] | Potency [18]

C=C1CC[C@@H]2[C@](C)(CC[C@H](O)[C@@]2(C)CCC=C(C)C)[C@@H]1Cc1c[nH]c2ccccc12
inactive: max response [1] 1.09% | outcome [2] | Potency [19] | Potency [10] | Potency [12] | Potency [13] | Potency [14] | Potency [15] | Potency [16] | Potency [17] | Potency [18]

CC(=O)c1cnc2ccc(-c3cc(Cl)c(O)c(Cl)c3)nc2c1NC1CCC(CN(C)C)CC1 (configuration not stated)
active: Potency [1] 0.075 µM | Potency [2] 93.3 nM and 299 nM | Potency [10] 224 nM | Potency [12] 1 µM | Potency [13] 891 nM | Potency [15] 562 nM | Potency [18] 501 nM

Cc1onc(-c2ccccc2)c1C(=O)N[C@@H]1C(=O)N2[C@@H]1SC(C)(C)[C@@H]2C(=O)O
inactive: outcome [1] | outcome [2] | outcome [7] | Potency [10] | Potency [11] | Potency [12] | Potency [13] | Potency [14] | Potency [15] | Potency [16] | Potency [17] | Potency [18]

NCc1ccc(OCCCc2sc(-c3ccc4c(c3)/C(=N/Nc3nc5ccccc5s3)CCC4)nc2C(=O)O)cc1
inactive: max response [1] -25.7% | max response [2] -6.71% | Potency [10] | Potency [13] | Potency [15] | Potency [16] | Potency [18]

CC(C)Nc1cc(-c2c[nH]c(C(=O)N[C@H](CO)c3cccc(Cl)c3)c2)c(Cl)cn1
inactive: max response [1] -26.9% | Potency [10] | Potency [11] | Potency [12] | Potency [14] | Potency [15] | Potency [16]

CCOc1cc2ncc(C#N)c(Nc3ccc(OCc4ccccn4)c(Cl)c3)c2cc1NC(=O)/C=C/CN(C)C
inactive: max response [1] -14.4% | Potency [10] | Potency [11] | Potency [13] | Potency [15] | Potency [16] | Potency [17]

C/C(=C\CO)CC/C=C(\C)C(=O)O[C@H]1[C@H](OC2OC=C(C(=O)O)C3CCC(C)(O)C23)O[C@H](CO)[C@@H](O)[C@@H]1O (some centres not stated)
inactive: outcome [1] | max response [2] 0.631% | Potency [19] | Potency [10] | Potency [12] | Potency [13] | Potency [14] | Potency [15] | Potency [16] | Potency [17] | Potency [18]

Cc1nc2c(-c3cnc(N)nc3)nc(N3CCOCC3)nc2n1C(C)C
active: Potency [1] 0.461 µM | Potency [2] 1.16 µM and 234 nM | Potency [10] 1410 nM | Potency [12] 1.26 µM | Potency [14] 1.58 µM | Potency [15] 708 nM | Potency [17] 1.12 µM | Potency [18] 2000 nM

CC(CO[C@@H]1O[C@H](COC(=O)/C=C/c2ccc(O)c(O)c2)[C@@H](O)[C@H](O)[C@H]1O)C1(O)COC(=O)C1 (some centres not stated)
inactive: max response [1] -4.71% | max response [2] -5.15% | Potency [19] | Potency [10] | Potency [11] | Potency [12] | Potency [13] | Potency [14] | Potency [15] | Potency [17] | Potency [18]
